Test results taken from PubChem BioAssay.
A number with no mark means an inactive call. Records with an inconclusive call do not appear. For part of these data: Results with a measured potency or affinity are listed apart. The source made the active and inactive calls. Unless noted, no rule for the calls is given here.

Experiments:
[1] = antimalarial activity against Dd2 strain (AID 2302;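 active = growth inhibition above 50% at the single 2 µM test dose, taken to imply half-maximal potency below 2 µM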;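 also: 0% = DMSO untreated growth and 100% = chloroquine plus artemisinin killed control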); settings: P. falciparum Dd2 in RBCs, LDH growth readout, 72 h; at 2 µM; hits give high values
[2] = human hepatoma cell viability loss – ATP luminescence, cytotoxicity control for P. falciparum antimalarial project, primary screen (AID 2303;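 active = inhibition above 50%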;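 also: 0% = DMSO wells and 100% = digitonin-killed cells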); settings: HepG2 viability, 24-48 h, at 10 µM, hits give high values
[3] = target: L-lactate dehydrogenase (Plasmodium falciparum (isolate CDC / Honduras)) (UniProt Q27743); test: PfLDH activity inhibition – cell lysate, 3D7 strain, counter-screen for P. falciparum growth inhibition project (AID 2304);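 also: 0% = vehicle and 100% = reference inhibitor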; settings: P. falciparum 3D7 crude extract, LDH APAD/NBT absorbance; at 2 µM; hits give high values
[4] = inhibition of 3D7 malaria parasite growth – strain 3D7 (AID 2306);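 also: 0% = DMSO wells and 100% = chloroquine plus artemisinin control wells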; settings: P. falciparum 3D7 erythrocytic growth, LDH absorbance, 72 h; at 2 µM; hits give high values
[5] = target: Calcium-dependent protein kinase 4 (Plasmodium falciparum (isolate 3D7)) (UniProt Q8IBS5); test: PfCDPK4 kinase inhibitors, biochemical, TCAMS library (AID 1159588; cut-off not given, nearly all actives have IC50 up to about 0.91 µM); settings: recombinant PfCDPK4, Kinase-Glo ATP depletion luminescence
[6] = glutamate excitotoxicity neuroprotectants – cell-based, TUNEL DNA degradation staining, MNGlu (AID 1594); settings: motor neurons, glutamate-induced death, at 1 µM, hits give high values

Sequence of L-lactate dehydrogenase (Plasmodium falciparum (isolate CDC / Honduras)) (Q27743 whole entry, looked up): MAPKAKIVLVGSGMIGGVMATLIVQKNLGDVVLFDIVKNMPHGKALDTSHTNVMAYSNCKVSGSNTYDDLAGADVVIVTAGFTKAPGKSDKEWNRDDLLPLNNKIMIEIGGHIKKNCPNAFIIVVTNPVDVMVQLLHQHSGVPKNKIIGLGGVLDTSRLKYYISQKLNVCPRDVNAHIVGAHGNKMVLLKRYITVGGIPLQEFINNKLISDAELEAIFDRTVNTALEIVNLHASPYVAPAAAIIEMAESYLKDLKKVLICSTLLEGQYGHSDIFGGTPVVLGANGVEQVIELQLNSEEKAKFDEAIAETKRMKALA
Sequence of Calcium-dependent protein kinase 4 (Plasmodium falciparum (isolate 3D7)) (Q8IBS5 whole entry, looked up): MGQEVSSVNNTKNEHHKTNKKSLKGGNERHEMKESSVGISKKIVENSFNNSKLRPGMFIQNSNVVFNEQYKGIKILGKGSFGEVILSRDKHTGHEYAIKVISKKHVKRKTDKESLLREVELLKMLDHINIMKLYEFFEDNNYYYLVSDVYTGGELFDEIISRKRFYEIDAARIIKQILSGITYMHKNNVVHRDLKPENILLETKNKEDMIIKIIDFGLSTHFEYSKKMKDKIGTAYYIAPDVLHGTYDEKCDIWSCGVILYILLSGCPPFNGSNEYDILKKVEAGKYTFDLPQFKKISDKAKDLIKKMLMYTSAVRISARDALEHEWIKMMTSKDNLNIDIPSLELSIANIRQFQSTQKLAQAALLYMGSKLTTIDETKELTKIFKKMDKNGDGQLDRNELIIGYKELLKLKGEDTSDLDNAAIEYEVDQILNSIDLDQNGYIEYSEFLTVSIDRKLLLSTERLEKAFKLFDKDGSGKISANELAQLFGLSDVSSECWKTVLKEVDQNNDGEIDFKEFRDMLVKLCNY

| Structure (SMILES) | growth inhibition [1] | inhibition [2] [%] | inhibition [3] [%] | growth inhibition [4] | outcome [5] | protection [6] |
| --- | --- | --- | --- | --- | --- | --- |
| C[C@@H]1C[C@@H]([C@H](O)CC2CC(=O)NC(=O)C2)C(=O)[C@@H](C)C1 | 87% (active) | 46 | -5 | 96% (active) | inactive |  |
| CC(CCc1ccccc1)NC(C)C(O)c1ccc(O)cc1 (stereo unspecified) |  |  |  |  |  | 40% (active) |
